# Assay outcomes from PubChem BioAssay.
# LmPK inhibitor: inhibitors of Leishmania mexicana pyruvate kinase | purified LmPK, Kinase-Glo ATP luminescence, 1 h | Potency, µM (series often up to 57.5 µM), hits mostly inhibitors | 290,000 tested, 0.37% active | AID 1721; active = well fitted curve in the direction sought with a large enough effect; inconclusive = small, poorly fitted or top-dose-only effect, or another doubt; inactive = no such curve, though single readings can be large; an effect the other way counts as inactive or inconclusive
# Target sequence (Q27686 whole entry, looked up): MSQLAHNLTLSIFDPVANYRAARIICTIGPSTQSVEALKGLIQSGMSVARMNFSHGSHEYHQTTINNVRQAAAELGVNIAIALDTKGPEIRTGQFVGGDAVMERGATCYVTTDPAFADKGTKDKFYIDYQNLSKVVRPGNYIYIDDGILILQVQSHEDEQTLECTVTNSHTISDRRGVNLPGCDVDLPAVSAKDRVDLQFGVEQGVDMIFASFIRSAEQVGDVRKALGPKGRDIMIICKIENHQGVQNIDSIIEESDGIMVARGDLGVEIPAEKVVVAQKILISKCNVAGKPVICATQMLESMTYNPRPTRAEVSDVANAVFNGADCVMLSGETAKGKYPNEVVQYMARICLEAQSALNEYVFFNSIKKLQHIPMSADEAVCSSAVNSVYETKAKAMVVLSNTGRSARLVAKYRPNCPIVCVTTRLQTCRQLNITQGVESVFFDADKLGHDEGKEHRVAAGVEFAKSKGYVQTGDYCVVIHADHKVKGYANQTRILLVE
#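 ATP generated from ADP (0.1 mM) and PEP (0.5 mM) by 0.1 nM LmPK over 1 h at room temperature (pH 7.2 imidazole buffer) was detected by coupled luciferase luminescence. Values were normalized to uninhibited and no-enzyme wells.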
# TbPYK inhibitor: inhibitors of Trypanosoma brucei pyruvate kinase; Potency, µM (series often up to 76.8 µM), actives largely listed as inhibitors; Q57TT1; TbPYK enzyme, Kinase-Glo Plus ATP luminescence, 45 min; 410,000 tested, 0.12% active; AID 624173; active = well fitted curve in the direction sought with a large enough effect; inconclusive = small, poorly fitted or top-dose-only effect, or another doubt; inactive = no such curve, though single readings can be large; an effect the other way counts as inactive or inconclusive; note: nearly all actives have a fitted effect of over 50% in size
#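 Assay buffer: 50 mM TEA pH 7.2, 100 mM KCl, 10 mM MgCl2, 0.05% BSA, 0.01% Tween-20. Pyruvate kinase from T. brucei plus substrate met compound, then ADP (130 uM final). Luminescence was read post 45 min RT.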
# SARS PLpro yeast: SARS-CoV PLP inhibition in yeast; 330,000 tested, 0.19% active; Potency, µM (highest dose often 32.9 µM), usual class: activators; S. cerevisiae expressing SARS-CoV PLpro, growth rescue; AID 485353; note: nearly all actives have a fitted effect of over 55% in size
# Cycloheximide cs: counter-screen for Shiga toxin inhibitors: cycloheximide protein synthesis inhibition. cell reporter, cycloheximide protein synthesis inhibition counterscreen. max response, %. 300,000 tested, 12% active. AID 2314; in the data active = max response mostly above about 13%, no sharp cut-off; inactive = mostly below about 14%; note: read at 38.3 µM for the half of the compounds with a filed dose
# Shiga toxin inh: blocks Shiga toxin action in Vero cells; Vero cells, Shiga toxin protein synthesis inhibition reporter; inhibition, % at 38.7 µM; 290,000 tested, 9.2% active; AID 2315; in the data active = inhibition mostly above about 28%, no sharp cut-off; inactive = mostly below about 43%
# NS1 inh: influenza NS1 inhibition; Potency, µM (series often up to 46.1 µM); 270,000 tested, 0.4% active; AID 2326; note: actives are rising curves; nearly all actives have a fitted effect of over 50% in size
#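 S. cerevisiae expressing influenza A NS1, grown in glucose, washed, then diluted 1:100 into pH 6.0 -URA galactose medium with 23 nl compound. Growth recovery read as OD600; NS1-free strain serves as control.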
# A number is an active result; 0 = inactive; ? = inconclusive; - = no result given; [ ] = another dose, or the depositor's remark. The full list was thinned out, with hits kept by preference. Unless noted, calls come from the whole dose curve.
SMILES,LmPK inhibitor,TbPYK inhibitor,SARS PLpro yeast,Cycloheximide cs,Shiga toxin inh,NS1 inh
COc1ccc(CNC(=O)N2CCc3ccccc3C2)cc1Cl,0,0,0,14,0,0
CC(C)C[C@@H](NC(=O)[C@@H](O)[C@H](N)Cc1ccccc1)C(=O)O,-,-,-,40,34,-
CC(C)Oc1ccc(C(=O)NC2=NCCS2)cc1,0,0,0,20,0,-
CCOC(=O)CC1CCCCN1C(=O)c1ccc2nc(CCOC)oc2c1 (stereo not drawn),0,0,0,0,0,0
Cc1ccc(CNC(=O)c2ccc3c(c2)NC(=O)C(CS(=O)(=O)Cc2cccc(C)c2)N3)cc1 (stereo not drawn),-,0,-,-,-,-
Cc1cccc(N2CCN(C(=O)C3CCN(C(=O)c4cc5sccc5n4C)CC3)CC2C)c1 (stereo not drawn),-,0,-,-,-,-
Cc1ccc(CCSc2ccc(F)cc2)cn1,0,0,0,15,64,0
CCc1nnc(NC(=O)c2ccc(S(C)(=O)=O)cc2)s1,0,?,0,0,0,0
O=C(Nc1ccc2nc(SCc3ccccc3)sc2c1)c1ccccc1F,-,0,-,-,-,-
CCOc1ccccc1N(CC)C(=O)Cn1ncc2c([nH]c3ccccc32)c1=O,-,0,-,-,-,-
O=C(Nc1ccc(F)cc1)c1cc2ccccc2o1,0,0,0,46.3,57.7,0
CCCn1c(NCc2ccc3c(c2)OCO3)nc2ccccc21,0,0,0,20,0,0
COc1cccc(CNC(=O)c2cccc(NC(=O)C3=C(C)OCCS3)c2)c1,0,0,0,0,0,0
Cc1ccc(C2C3C(=O)N(c4ccccc4)C(=O)C3N3CCCN23)cc1 (stereo not drawn),0,0,0,28,0,0
CC(C)CN(C(=O)COC(=O)c1nc(Cl)ccc1Cl)c1c(N)n(Cc2ccccc2)c(=O)[nH]c1=O,0,0,0,0,0,0
CCCC(=O)Nc1sc2c(c1C#N)CCCCC2,0,0,0,37,47,0
Cc1ccc(N(C(=O)COc2ccccc2C)S(=O)(=O)c2ccc(Cl)cc2)cc1,-,0,-,-,-,-
COc1ccc(/C=C(/C#N)C(=O)NC2CCCCC2)cc1Br,0,0,0,0,0,0
Cc1ccc(-c2nnc(-c3cccc4ccccc34)o2)cc1,-,0,-,-,-,-
O=C(/C=C/c1cccc(Cl)c1)N1CCC(Cc2ccccc2)CC1,0,0,0,12,54,0
Cc1ccc(-n2nc3ccc(NC(=O)c4ccc5c(c4)OCO5)cc3n2)cc1,0,0,0,0,0,0
N#Cc1nc(-c2cccc(Cl)c2)oc1NCc1cccnc1,0,0,0,0,46,0
O=C(/C=C/c1cccc(F)c1)N1CCN(c2ccccn2)CC1,0,0,0,22,43,0
CCc1nc2c(oc3ccccc32)c(=O)[nH]1,0,0,0,22,0,0
CCOC(=O)/C(C#N)=C/c1cc(C)n(-c2ccc(Br)cc2)c1C,0,-,0,0,0,0
SMILES,LmPK inhibitor,TbPYK inhibitor,SARS PLpro yeast,Cycloheximide cs,Shiga toxin inh,NS1 inh
Cc1ccc2nc(-c3ccc(Cl)cc3)cc(C(=O)OCC(=O)c3ccccc3)c2c1,-,0,-,-,-,-
O=C(CSc1nc2cc(Cl)ccc2o1)c1cccs1,0,0,0,23.2,0,0
CCc1noc(C)c1C(=O)Nc1ccc(F)c(F)c1F,-,0,0,-,-,-
CCOC(=O)[C@]12CCC=C1N(Cc1ccc(Cl)cc1Cl)C(=O)[C@H](CC(=O)N1CCCCC1)C2,-,0,-,-,-,-
O=c1[nH]n(Cc2ccccc2)c(=O)c2ccccc12,0,0,0,26.2,0,0
CC(=O)Nc1sc(N/N=C\c2ccccc2F)nc1-c1cccs1,0,0,0,38,62,0
Cc1cc(C)cc(NC(=O)CS(=O)(=O)c2ccccc2)c1,0,0,0,0,0,0
CC(C)c1cc2cc3ccc(=O)oc3cc2o1,0,0,0,33,64,0
c1ccc(-c2nnc3sc(-c4csc5c4CCCC5)nn23)cc1,0,0,0,13,0,0
O=C(c1ccc2ccccc2c1)N1CCCCC1,0,0,0,0,0,0
Cc1cccc(-c2ccc(-c3cc(=O)oc4cc(C)cc(C)c34)cc2)c1,-,-,-,0,0,-
CCN(CC)c1ccc(/C=N/NC(=O)C2CC2)cc1,0,0,0,47.8,80.5,0
Cc1ccc2c(c1)sc(=NC(=O)c1cccs1)n2C,0,0,0,0,0,0
CCN(CC)C(=S)SC1CCCCN(C(=O)c2ccccc2)C1=O (stereo not drawn),0,0,0,36,57,0
Cn1c(C(=O)c2ccccc2)nc2ccccc21,0,0,0,26.1,58.4,0
CC1Cc2ccccc2N1C(=O)CSc1ncc(-c2ccc(F)cc2)n1C (stereo not drawn),0,0,?,61,75,0
Cn1cccc1CC(=O)N/N=C\c1c2ccccc2cc2ccccc12,0,0,0,0,0,0
CCOc1ccc(CCNC(=O)Cn2c(=O)c3cccn3c3ccc(F)cc32)cc1OCC,-,0,-,-,-,-
COc1ccc(OCCSc2nc(N)cc(N)n2)cc1,0,0,0,49,101,0
Cc1ccc(C(=O)Nc2ccc3c(c2)nc(CCNC(=O)c2ccco2)n3C)cc1,0,0,0,32,44,0
O=C(O)CCSc1nnc(-c2ccc(Cl)cc2Cl)o1,-,0,-,-,-,-
COc1cc(OC)c(C2CC(=O)N3CN(c4ccc(C)cc4)CSC3=C2C#N)cc1OC (stereo not drawn),0,1.6µM,0,0,41,0
NC(=S)n1[nH]c(-c2ccc([N+](=O)[O-])cc2)c(N=Nc2cccc([N+](=O)[O-])c2)c1=O,0,0,0,0,0,?
CN1CCCC2(CCN(C(=O)c3cccn3C)CC2)C1,-,0,-,-,-,-
CC(=O)Nc1nc2ccccc2n1CCOc1ccccc1,0,0,0,0,0,0
CC1CN=C(N(C(=O)Nc2ccccc2)C(C)c2ccccc2)S1 (stereo not drawn),0,0,0,13.3,0,0
COc1cc(/C=C2/C(=N)N3C=CSC3=NC2=O)ccc1OCCCOc1ccccc1C,0,0,0,0,54,0
Cc1sc2nc(SCC(=O)N3CCOCC3)[nH]c(=O)c2c1-c1ccccc1,0,0,0,0,0,0
Cc1cc(Cl)ccc1-n1c(CCC(=O)O)ccc1-c1cccs1,-,0,-,-,-,-
CC1CCCC(C)N1/N=C/C=C/c1ccccc1[N+](=O)[O-] (stereo not drawn),0,0,0,38.4,69.2,-
